# Experimental data taken from ChEMBL document CHEMBL3988442, “University of Dundee, Small-Polar-MMV Screening Library” (2021).
# Where “and” joins values, the source holds several entries; their conditions need not be identical. Equal values may be shown once. For some assays here: Entries with a potency or affinity are not part of this list.
# Assays:
# Parameters in all cases: scale not given: direction of the effect not stated beside the values
# [1] = target: Protein translocase subunit SecA (Escherichia coli (strain K12)) (UniProt P10408); assay: Assay to Identify E. coli SecA ATPase Inhibitors; format: functional; settings: 30 µM
# Chain of Protein translocase subunit SecA (Escherichia coli (strain K12)) (P10408 whole entry): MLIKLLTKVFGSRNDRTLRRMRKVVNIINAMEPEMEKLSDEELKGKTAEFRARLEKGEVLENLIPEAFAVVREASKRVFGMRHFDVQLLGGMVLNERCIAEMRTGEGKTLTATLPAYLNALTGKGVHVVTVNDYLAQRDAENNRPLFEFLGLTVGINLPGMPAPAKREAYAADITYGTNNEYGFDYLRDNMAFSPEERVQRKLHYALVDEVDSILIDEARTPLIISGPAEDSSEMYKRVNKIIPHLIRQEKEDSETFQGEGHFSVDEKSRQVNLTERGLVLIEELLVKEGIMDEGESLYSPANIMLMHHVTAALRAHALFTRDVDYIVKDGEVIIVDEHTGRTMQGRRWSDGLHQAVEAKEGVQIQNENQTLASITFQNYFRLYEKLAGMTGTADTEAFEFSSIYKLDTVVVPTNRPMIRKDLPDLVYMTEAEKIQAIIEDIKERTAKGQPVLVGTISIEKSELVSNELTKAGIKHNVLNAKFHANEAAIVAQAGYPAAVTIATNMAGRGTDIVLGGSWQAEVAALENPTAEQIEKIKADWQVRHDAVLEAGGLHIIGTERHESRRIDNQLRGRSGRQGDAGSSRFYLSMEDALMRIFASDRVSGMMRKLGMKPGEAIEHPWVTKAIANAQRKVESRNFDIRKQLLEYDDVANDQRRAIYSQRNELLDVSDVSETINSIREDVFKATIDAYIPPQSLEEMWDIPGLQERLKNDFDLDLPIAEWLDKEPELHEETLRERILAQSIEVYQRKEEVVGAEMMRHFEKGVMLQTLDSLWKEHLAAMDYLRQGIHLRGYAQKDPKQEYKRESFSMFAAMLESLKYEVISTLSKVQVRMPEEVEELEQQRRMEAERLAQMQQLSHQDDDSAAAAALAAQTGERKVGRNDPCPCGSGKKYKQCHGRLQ
# [2] = target: T1, Ubiquitin-activating enzyme e1, putative (Leishmania donovani (strain BPK282A1)) (UniProt E9BSI1); assay: Leishmania donovani Ubiquitin Activating Enzyme (LdE1); format: functional; settings: 30 µM
# T1 sequence (whole entry): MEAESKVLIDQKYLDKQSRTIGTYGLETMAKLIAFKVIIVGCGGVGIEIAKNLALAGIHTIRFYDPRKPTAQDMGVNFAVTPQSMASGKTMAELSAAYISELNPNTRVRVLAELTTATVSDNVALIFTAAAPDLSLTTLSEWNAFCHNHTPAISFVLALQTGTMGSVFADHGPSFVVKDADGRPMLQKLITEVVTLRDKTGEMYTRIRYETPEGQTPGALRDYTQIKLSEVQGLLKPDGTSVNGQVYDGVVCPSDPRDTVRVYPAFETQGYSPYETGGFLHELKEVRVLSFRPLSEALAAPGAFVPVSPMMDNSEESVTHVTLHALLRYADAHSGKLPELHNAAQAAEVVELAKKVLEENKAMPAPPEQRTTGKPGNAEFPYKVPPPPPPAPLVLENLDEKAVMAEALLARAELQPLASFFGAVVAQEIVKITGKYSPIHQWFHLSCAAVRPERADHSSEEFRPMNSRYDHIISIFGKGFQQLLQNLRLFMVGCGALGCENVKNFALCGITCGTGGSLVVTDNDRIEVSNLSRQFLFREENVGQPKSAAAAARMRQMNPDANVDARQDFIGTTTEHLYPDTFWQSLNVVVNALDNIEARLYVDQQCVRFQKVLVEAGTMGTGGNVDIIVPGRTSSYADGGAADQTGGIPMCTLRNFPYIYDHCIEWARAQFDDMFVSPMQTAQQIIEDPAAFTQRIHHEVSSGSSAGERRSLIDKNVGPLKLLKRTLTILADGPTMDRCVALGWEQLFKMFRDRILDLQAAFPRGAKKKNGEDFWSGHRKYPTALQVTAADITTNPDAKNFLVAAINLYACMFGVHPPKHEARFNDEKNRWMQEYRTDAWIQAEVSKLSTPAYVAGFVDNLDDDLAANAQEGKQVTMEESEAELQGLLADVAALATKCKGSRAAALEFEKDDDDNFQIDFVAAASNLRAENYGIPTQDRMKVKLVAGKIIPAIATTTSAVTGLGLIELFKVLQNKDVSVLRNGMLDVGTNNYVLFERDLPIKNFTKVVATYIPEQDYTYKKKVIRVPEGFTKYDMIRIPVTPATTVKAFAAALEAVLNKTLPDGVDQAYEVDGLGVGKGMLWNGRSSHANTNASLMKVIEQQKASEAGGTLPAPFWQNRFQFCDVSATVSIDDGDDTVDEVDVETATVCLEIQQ
# [3] = target: Sialic acid-binding Ig-like lectin 9 (Homo sapiens) (UniProt Q9Y336); assay: Hs-Siglec9 ALPHAscreen SOP 20170721; settings: 10 µM
# Chain of Sialic acid-binding Ig-like lectin 9 (Homo sapiens) (Q9Y336 whole entry): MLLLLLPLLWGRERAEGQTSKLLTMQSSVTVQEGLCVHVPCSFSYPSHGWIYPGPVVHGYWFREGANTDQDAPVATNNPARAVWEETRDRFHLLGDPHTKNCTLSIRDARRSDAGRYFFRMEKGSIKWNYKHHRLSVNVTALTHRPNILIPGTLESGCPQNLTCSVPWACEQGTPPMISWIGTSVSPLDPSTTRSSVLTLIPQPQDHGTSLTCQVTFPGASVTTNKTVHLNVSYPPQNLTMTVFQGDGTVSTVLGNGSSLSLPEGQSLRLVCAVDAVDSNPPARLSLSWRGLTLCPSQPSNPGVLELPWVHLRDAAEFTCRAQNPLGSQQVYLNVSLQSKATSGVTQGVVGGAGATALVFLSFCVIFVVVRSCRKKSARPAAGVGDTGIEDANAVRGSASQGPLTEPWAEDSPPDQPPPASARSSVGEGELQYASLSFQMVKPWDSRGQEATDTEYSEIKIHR
# Trypanosoma cruzi = assay: Trypanosoma cruzi phosphomannomutase and mannose-1-phosphate guanylyltransferase assay; format: functional; settings: 10 µM
# [4] = target: T2, Arginase-2, mitochondrial (Homo sapiens) (UniProt P78540); assay: in vitro enzyme assay to detect the production of urea directly proportional to the activity of Arginase II; format: functional; settings: 33.3 µM; also: in the data most compounds retested in dose-response had high values
# T2 sequence (whole entry): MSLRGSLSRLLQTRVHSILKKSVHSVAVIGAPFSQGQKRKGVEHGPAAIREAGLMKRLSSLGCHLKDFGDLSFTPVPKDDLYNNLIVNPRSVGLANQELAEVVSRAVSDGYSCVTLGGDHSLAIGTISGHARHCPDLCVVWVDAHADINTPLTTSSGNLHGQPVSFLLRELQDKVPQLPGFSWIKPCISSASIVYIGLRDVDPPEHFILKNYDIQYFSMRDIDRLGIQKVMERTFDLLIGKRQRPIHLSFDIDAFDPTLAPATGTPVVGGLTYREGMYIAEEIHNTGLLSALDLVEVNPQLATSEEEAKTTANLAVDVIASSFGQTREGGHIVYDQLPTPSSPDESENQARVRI
# [5] = target: T3, Proteasome subunit beta (Trypanosoma cruzi) (UniProt O96673); assay: Trypanosoma cruzi proteasome chymotrypsin-like activity (TcProtChymo) assay.; also: in the data most compounds retested in dose-response had high values; format: functional; settings: 9.37 µM
# T3 sequence (whole entry): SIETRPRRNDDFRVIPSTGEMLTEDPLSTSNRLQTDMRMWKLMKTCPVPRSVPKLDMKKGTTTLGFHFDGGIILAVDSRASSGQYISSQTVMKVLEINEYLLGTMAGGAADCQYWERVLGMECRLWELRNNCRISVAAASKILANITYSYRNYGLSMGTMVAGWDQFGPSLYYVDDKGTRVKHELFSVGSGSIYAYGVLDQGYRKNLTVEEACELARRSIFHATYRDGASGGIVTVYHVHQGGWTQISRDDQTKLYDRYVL
# Homo sapiens = organism: Homo sapiens; assay: To identify inhibition of the IFN signalling (Jak-Stat) pathway via expression of an eGFP reporter gene under the control of an IFN-stimulated response element (ISRE) containing MxA promoter.; format: functional; settings: 30 µM
# [6] = target: T4, Tyrosyl-tRNA synthetase, putative (Trypanosoma cruzi (strain CL Brener)) (UniProt Q4DSP6); assay: Trypanosoma cruzi tyrosyl tRNA synthetase (TcYRS) _High Tyrosine SOP; format: functional; settings: 30 µM; also: in the data most compounds retested in dose-response had high values
# T4 sequence (whole entry): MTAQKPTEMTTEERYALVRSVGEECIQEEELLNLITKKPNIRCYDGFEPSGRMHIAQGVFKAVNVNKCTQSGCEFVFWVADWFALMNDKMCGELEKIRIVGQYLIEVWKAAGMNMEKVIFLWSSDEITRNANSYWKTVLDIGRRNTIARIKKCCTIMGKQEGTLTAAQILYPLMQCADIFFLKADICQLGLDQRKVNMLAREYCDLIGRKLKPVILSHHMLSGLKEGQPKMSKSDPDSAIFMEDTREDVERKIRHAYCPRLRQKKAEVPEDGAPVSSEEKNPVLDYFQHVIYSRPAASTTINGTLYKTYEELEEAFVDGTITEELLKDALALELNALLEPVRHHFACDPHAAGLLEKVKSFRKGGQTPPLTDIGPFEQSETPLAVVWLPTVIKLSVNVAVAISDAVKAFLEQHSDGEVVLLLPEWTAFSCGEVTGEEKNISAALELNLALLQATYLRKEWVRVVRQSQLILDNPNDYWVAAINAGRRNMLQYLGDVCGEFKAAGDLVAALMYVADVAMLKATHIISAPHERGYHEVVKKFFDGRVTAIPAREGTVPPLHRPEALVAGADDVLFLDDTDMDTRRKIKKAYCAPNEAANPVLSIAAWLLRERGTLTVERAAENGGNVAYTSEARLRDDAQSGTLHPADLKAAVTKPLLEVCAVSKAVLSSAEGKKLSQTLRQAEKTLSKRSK
# [7] = target: T4, Tyrosyl-tRNA synthetase, putative (Trypanosoma cruzi (strain CL Brener)); assay: Trypanosoma cruzi tyrosyl tRNA synthetase (TcYRS) SOP; format: functional; settings: 30 µM
# [8] = target: Chromo domain-containing protein 1 (Saccharomyces cerevisiae (strain ATCC 204508 / S288c) (Baker's yeast)) (UniProt P32657); assay: ScCHD-1 Enzyme Inhibition Assay; format: functional; settings: 30 µM; also: in the data most compounds retested in dose-response had high values
# Chain of Chromo domain-containing protein 1 (Saccharomyces cerevisiae (strain ATCC 204508 / S288c) (Baker's yeast)) (P32657 whole entry, the tested form may be a part): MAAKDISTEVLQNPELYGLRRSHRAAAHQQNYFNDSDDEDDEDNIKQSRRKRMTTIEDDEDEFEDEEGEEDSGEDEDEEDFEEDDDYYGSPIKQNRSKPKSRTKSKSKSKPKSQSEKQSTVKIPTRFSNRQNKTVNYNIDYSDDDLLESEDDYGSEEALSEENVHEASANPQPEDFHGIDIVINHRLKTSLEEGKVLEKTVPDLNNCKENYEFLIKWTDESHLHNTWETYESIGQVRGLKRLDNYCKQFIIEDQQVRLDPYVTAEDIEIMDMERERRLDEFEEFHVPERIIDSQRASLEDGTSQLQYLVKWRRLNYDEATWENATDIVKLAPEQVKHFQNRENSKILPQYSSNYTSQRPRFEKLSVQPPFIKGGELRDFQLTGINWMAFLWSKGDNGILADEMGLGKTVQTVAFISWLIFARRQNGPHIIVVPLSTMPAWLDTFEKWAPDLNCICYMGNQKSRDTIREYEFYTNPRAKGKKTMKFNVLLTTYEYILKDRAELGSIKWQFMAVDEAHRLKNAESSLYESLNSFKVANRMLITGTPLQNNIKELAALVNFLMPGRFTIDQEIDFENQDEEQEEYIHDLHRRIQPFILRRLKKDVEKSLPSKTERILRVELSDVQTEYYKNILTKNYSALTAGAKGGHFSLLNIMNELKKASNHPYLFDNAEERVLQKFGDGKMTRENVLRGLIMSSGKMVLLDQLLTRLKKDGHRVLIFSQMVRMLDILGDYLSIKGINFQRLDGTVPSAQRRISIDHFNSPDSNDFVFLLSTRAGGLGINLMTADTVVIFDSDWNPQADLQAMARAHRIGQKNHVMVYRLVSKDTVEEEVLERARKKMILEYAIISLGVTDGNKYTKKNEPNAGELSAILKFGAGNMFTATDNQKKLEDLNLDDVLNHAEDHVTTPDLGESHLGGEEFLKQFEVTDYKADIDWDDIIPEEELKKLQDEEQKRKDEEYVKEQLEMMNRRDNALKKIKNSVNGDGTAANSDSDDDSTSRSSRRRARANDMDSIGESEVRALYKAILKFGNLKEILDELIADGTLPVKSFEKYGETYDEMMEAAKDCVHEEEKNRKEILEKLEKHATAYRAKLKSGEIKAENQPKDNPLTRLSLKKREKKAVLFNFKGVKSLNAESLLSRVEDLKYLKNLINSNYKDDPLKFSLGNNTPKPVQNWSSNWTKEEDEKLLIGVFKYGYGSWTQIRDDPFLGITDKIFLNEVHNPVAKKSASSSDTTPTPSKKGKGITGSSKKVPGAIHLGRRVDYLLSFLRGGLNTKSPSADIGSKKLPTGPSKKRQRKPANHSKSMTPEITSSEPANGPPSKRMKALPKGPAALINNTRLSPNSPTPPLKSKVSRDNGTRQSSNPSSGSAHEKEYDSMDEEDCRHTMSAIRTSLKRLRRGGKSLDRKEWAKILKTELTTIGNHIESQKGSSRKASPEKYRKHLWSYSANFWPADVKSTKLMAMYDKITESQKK
# N/A = assay: Trypanosoma cruzi proteasome luciferase counter-screen; format: functional; settings: 9.37 µM
SMILES,Percent Effect [1],Percent Effect [2],Percent Effect [3],Percent Effect (Trypanosoma cruzi),Percent Effect [4],Percent Effect [5],Percent Effect (Homo sapiens),Percent Effect [6],Percent Effect [7],Percent Effect [8],Percent Effect (N/A)
Cc1ccc(C(=O)N2CCCS2(=O)=O)cc1Cl,-1.08%,5.33%,-1.7%,-4.62%,3.1%,3.99%,-6.01%,0.526%,0%,-6.7%,
CN(Cc1nc2c(cnn2C)c(=O)[nH]1)Cc1ccc(F)cc1F,-0.314%,20.5%,-17.8%,2.72%,-2.05%,16.8%,3.63%,7.18%,25.3%,-5.98%,
c1cnn(Cc2nnc3n2CCCN(CC2CCOCC2)C3)c1,-8.53%,1.3%,-2.75%,-3.02%,-2.83%,3.62%,1.85%,-0.526%,5.13%,2.31%,
CCc1nccn1C1CCCN(C(=O)c2csc(COC)n2)C1 (centres undefined),-5.68%,10.4%,12.8%,-5.78%,-1.43%,7.89%,13.9%,4.9%,9.41%,-5.76%,
CN(C)c1cc(C(=O)N2CCN(c3cnccn3)CC2)ccn1,-1.53%,10.3%,0.94%,3.1%,2.46%,3.16%,3.38%,5.26%,10.8%,-7.53%,
CC(C)NC(=O)Nc1ccc(CNCc2cccc(C#N)c2)cc1,2.25%,20.8%,4.68%,0.933%,-0.615%,6.84%,0.521%,9.8%,28.2%,-12.8%,
Cc1nccn1Cc1nnc(C2CCCN(Cc3cccnc3)C2)n1C (centres undefined),-4.77%,16.2%,4.69%,5.53%,-6.64%,12.3%,5.04%,9.04%,14.6%,-2.63%,
CCS(=O)(=O)N1C[C@@H](OCc2cccnc2)[C@H]2OCCC[C@H]21,-10.2%,1.3%,6.61%,-4.58%,-3.64%,7.68%,9%,4.74%,7.69%,0.0373%,
Cc1ccc(S(=O)(=O)N2CCC3(CC(C(=O)NCC4CC4)=NO3)C2)cc1 (centres undefined),-5.9%,6.49%,-4.73%,-4.38%,0%,18.3%,5.59%,1.58%,7.69%,-3.09%,
Cn1ccc(CN2CCCC2c2ccc3c(c2)OCCCO3)cc1=O (centres undefined),-1.37%,7.69%,-4.76%,1.78%,6.56%,18.2%,22%,9.09%,20.5%,-1.67%,
O=S(=O)(N1CCCC1)N1CCCCC1CCc1ccccc1 (centres undefined),-6.97%,0%,-0.69%,-3.59%,-1.05%,13%,25.4%,-3.72%,-4.88%,-0.676%,
CC(NC(=O)c1cc(Br)c2c(c1)OCCO2)C(N)=O (centres undefined),-7.52%,18.7%,6.37%,5.82%,-3.55%,17.9%,0.842%,2.63%,10.3%,77.7%,
CN(C)CC1CN(Cc2ccc3c(c2)OCO3)Cc2nccn2C1 (centres undefined),-10.1%,-42.9%,7.99%,0.682%,-3.64%,5.56%,12.4%,0.526%,0%,-1.33%,
Cc1cccnc1CN(C)CC1(O)CCCN(CC2CCCCC2)C1=O (centres undefined),-5.13%,-2.7%,19.5%,6.69%,5.94%,9.76%,23%,13.3%,17.1%,-2.65%,
CN1CCOC(CNC(=O)CCCOCCc2ccccc2)C1 (centres undefined),-3.33%,17.9%,-5.99%,9.86%,3.28%,9.13%,19.5%,4.31%,22.9%,-6.94%,
COc1ccc(C2CC(=O)Nc3c2cnn3C)cc1 (centres undefined),-6.08%,2.7%,-3.92%,-9.99%,-5.94%,8.39%,39.8%,-0.532%,4.88%,-3.56%,
CC(C)NC(=O)C1CN(C(=O)c2ccco2)CC12CCOCC2 (centres undefined),-1.7%,9.09%,-6.62%,3.41%,3.24%,10.2%,-3.41%,8.95%,12.8%,-4.15%,
Fc1cnc(N2CCOC3(CCN(Cc4ccsc4)CC3)C2)nc1,-0.851%,3.9%,-6.39%,-6.52%,6.88%,,4.01%,11.1%,7.69%,-4.59%,5.37% and 9.17%
COCCOc1cccc(C(=O)N2CCCC(n3cccn3)C2)c1 (centres undefined),-3.05%,2.6%,10.5%,-0.746%,-1.84%,2.28%,7.63%,0%,4.71%,3.61%,
COc1cccc(CN2CCC3(CCN(C(=O)[C@H]4CCCO4)CC3)C2)c1,-2.54%,22.1%,-5.6%,0.188%,0%,12.6%,-14.8%,10.6%,-2.5%,-10.4%,
Cc1ccc(-c2nc(CN3CCn4c(nnc4C4CC4)C3)cs2)o1,2.56%,0%,-11.3%,-0.0939%,-2.87%,16.3%,35.1%,5.26%,10.8%,-4.37%,
O=S(=O)(CCNC1CCc2ncnn2C1)c1ccccc1 (centres undefined),-0.316%,0%,9.36%,0.746%,-1.43%,5.09%,0.944%,1.96%,4.71%,5.51%,
OCC1CCCCN1c1ccc(-c2nc(-c3ccccc3F)no2)cn1 (centres undefined),-2.19%,-5.41%,7.51%,5.14%,16.4%,,1.31%,-0.532%,4.88%,86.3%,
CCOC(=O)CNC(=O)c1cccnc1Oc1ccc(Cl)cc1,3.19%,1.3%,56.3%,0.375%,6.85%,11.6%,25.5%,3.87%,0%,-12.4%,
